Data: PubChem BioAssay AID1220 (Sanford-Burnham Center for Chemical Genomics, 2008)
In all, about 190,000 compounds went through this assay and about 1,300 (0.68%) were called active. Rule as the data show it: active = inhibition above about 50%; inactive = the rest. For the sample, actives were picked, then their nearest neighbours and some compounds at random.

biological target: Mannose-6-phosphate isomerase (Homo sapiens) (UniProt P34949); test: MPI inhibition at elevated mannose 6-phosphate – biochemical, fluorescence intensity, high mannose 6-phosphate, primary screen (AID 1220); details: recombinant PMI enzyme, coupled fluorescence intensity; at 20 µM; stronger effect = higher value
Sequence (P34949 whole entry, looked up): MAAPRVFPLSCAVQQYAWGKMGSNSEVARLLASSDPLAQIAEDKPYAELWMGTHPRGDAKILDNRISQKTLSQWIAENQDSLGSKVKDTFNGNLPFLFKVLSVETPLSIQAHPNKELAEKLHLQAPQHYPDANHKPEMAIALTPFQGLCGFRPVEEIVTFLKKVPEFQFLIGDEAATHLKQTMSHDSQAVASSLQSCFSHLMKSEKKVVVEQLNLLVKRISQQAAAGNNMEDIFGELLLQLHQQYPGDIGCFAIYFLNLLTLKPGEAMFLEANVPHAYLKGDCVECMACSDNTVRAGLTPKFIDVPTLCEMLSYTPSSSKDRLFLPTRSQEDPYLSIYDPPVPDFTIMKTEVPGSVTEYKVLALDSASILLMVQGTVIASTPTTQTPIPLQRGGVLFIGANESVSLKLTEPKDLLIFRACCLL

Row | SMILES | inhibition
1 | Cc1ccc(NC(=O)CSc2nnc(C(F)(F)F)n2C)cc1[N+](=O)[O-] | 2.1% (inactive)
2 | CN(C)c1nc(-c2ccccc2)ncc1S(=O)(=O)c1ccccc1 | 14.6% (inactive)
3 | Cc1ccc(/C=c2/sc3n(c2=O)CCCN=3)o1 | -24.9% (inactive)
4 | CCOC(=O)c1ccc(NC(=O)c2n[nH]c(=O)c3ccccc23)cc1 | -0.1% (inactive)
5 | CC1C(=O)Nc2ccccc2N1C(=O)C1CC1 (configuration not stated) | -7.6% (inactive)
6 | Cc1ccc(N=Cc2sc(O)c3ccccc23)c(C)c1 | 2.2% (inactive)
7 | COc1cccc(/C=N/N2CCOCC2)c1O | 3.6% (inactive)
8 | CCCC(=O)NC(c1ccccc1OC)c1ccc2cccnc2c1O (configuration not stated) | 39.5% (inactive)
9 | COc1cc(C=C2C(=O)c3ccccc3C2=O)cc(OC)c1OC | -22.9% (inactive)
10 | COC(=O)c1cccc(NS(C)(=O)=O)c1C | -5.8% (inactive)
11 | Cc1ccc2c(c1)nnn2C1CCN(S(=O)(=O)c2ccc(C(=O)O)cc2)CC1 | 3.6% (inactive)
12 | O=C(N/N=C/c1cc2c3c(c1O)CCCN3CCC2)c1ccccc1O | 50.2% (active)
13 | COc1ccc(CCn2nnnc2C(CC(C)C)N2CCN(c3ncccn3)CC2)cc1OC (configuration not stated) | 7.5% (inactive)
14 | Cc1cc(S(=O)(=O)NCC(C)C)ccc1OCC(=O)NCC1CCCO1 (configuration not stated) | 15.5% (inactive)
15 | CC(=O)N1C(=O)C2(C(C#N)=C(N)Oc3c2c(C)nn3-c2ccccc2)c2ccccc21 (configuration not stated) | 62.8% (active)
16 | Cc1cc(NC(=O)c2ccco2)ncc1NC(=O)CCc1ccccc1 | 34.9% (inactive)
17 | O=S(=O)(c1ccc2c(c1)oc1ccccc12)N1CCOCC1 | 3.7% (inactive)
18 | O=C(NC1CCCCC1)C(c1ccccc1)N(C(=O)c1cccs1)c1ccc2c(c1)OCO2 (configuration not stated) | -2.5% (inactive)
19 | O=C(COC(=O)c1ccc2c(=O)n3c(nc2c1)CCC3)NC1CCS(=O)(=O)C1 (configuration not stated) | -5.4% (inactive)
20 | CCS(=O)(=O)c1ccc2oc(SCC(=O)Nc3ccc(OC)cc3OC)nc2c1 | 14.5% (inactive)
21 | Cc1cc2nn(-c3cccc4ccccc34)nc2cc1N | 75.5% (active)
22 | CC(C)(C)c1ccc(OCC(=O)N/N=C/c2ccsc2)cc1 | 54.9% (active)
23 | CC(C)OC(=O)CN1C(=O)S/C(=C/c2ccc(N3CCCCC3)o2)C1=O | 25% (inactive)
24 | CCOC(=O)C1=C(CSc2nc(C)cc(C)c2C#N)OC(N)=C(C#N)C1c1cccs1 (configuration not stated) | 55.7% (active)
25 | CCOc1cc(NC(=S)NCC2CCCO2)c(OCC)cc1NC(=O)c1ccc(OC)cc1 (configuration not stated) | 35% (inactive)

Row | SMILES | inhibition
26 | CC(/C=N\Nc1nnc2c(n1)[nH]c1c(C)cccc12)=C\c1ccco1 | 7% (inactive)
27 | O=c1nc2s/c(=C\c3ccc(-c4ccccc4[N+](=O)[O-])o3)c(=O)n2nc1-c1ccccc1 | 50.5% (active)
28 | CNS(=O)(=O)c1cc(C(=O)OCC(=O)NC2CCCc3ccccc32)ccc1Cl (configuration not stated) | 9.4% (inactive)
29 | CC(=O)C1=C(C)OC(N)=C(C#N)C1c1cccnc1 (configuration not stated) | 42.6% (inactive)
30 | Nc1ccc2nc(C(F)(F)F)[nH]c2c1 | 37% (inactive)
31 | Oc1ccc(COCc2ccccc2)c2cccnc12 | 46.2% (inactive)
32 | Cc1ccc2[nH]c(=O)c(-c3nc4c(C)cccn4c3NCc3ccco3)cc2c1 | 55.2% (active)
33 | O=C1C=C(Nc2cccc(O)c2)CC(c2ccco2)C1 (configuration not stated) | 12% (inactive)
34 | Oc1ccc(N2CCN(Cc3ccc(OCCCN4CCCCC4)cc3)CC2)cc1 | 58.4% (active)
35 | O=C1C=C(N(CCO)Cc2ccccc2)c2ccccc2C1=O | 64.6% (active)
36 | CCOc1cc(N2CCOCC2)c(OCC)cc1NC(=O)c1ccc(=O)n(Cc2ccccc2)n1 | 7.5% (inactive)
37 | COc1ccc(Cn2nnnc2C(c2ccc3ncccc3c2)N2CCN(C3CCCCC3)CC2)cc1 (configuration not stated) | -3.1% (inactive)
38 | CCCCC(=O)OCC(=O)c1[nH]c(C)c(C(C)=O)c1C | -12% (inactive)
39 | CCOc1ccccc1/C=N/NC(=O)c1cccc(S(=O)(=O)N(CC)CC)c1 | 5.1% (inactive)
40 | CCn1c(=O)c(C(=O)CN2CCN(S(=O)(=O)c3ccccc3)CC2)c(N)n(Cc2ccccc2)c1=O | 0.5% (inactive)
41 | NS(=O)(=O)c1ccc(NCc2c(F)cccc2Cl)cc1 | 4.6% (inactive)
42 | O=c1c2c([N+](=O)[O-])cc([N+](=O)[O-])cc2sn1-c1ccc(Br)cc1 | 104% (active)
43 | O=C(NC(=S)N1CCCCC1)c1cccnc1 | -1.5% (inactive)
44 | CNC(=O)CSc1nc(N)c2c3c(sc2n1)CCC3 | 7.8% (inactive)
45 | COc1ccccc1-c1cc2ccccc2[nH]1 | 4.7% (inactive)
46 | NNc1ccc2c(C(F)(F)F)cc(C(F)(F)F)nc2n1 | -7.7% (inactive)
47 | N#CC1(C#N)CC(C=O)=C(N)C1(C#N)CC(=O)C12CC3CC(CC(C3)C1)C2 (configuration not stated) | 32.5% (inactive)
48 | Cc1nc2c3cc(F)ccc3n(Cc3ccccc3F)c2s1 | 14.7% (inactive)
49 | COc1cc(OC)cc(C(=O)NC(C(=O)O)C23CC4CC(CC(C4)C2)C3)c1 (configuration not stated) | -4.9% (inactive)
50 | O=C1/C(=C\c2ccc(-c3ccccc3[N+](=O)[O-])o2)C(c2ccccc2)=NN1c1ccccc1 | -2.3% (inactive)

Row | SMILES | inhibition
51 | CC1Cc2ccccc2N1C(=O)CSc1nnc(-c2ccccc2)c(-c2ccccc2)n1 (configuration not stated) | 37.9% (inactive)
52 | O=C(NCc1cccs1)N[C@@H](Cc1ccccc1)C(=O)O | -2.3% (inactive)
53 | Cn1c(-c2ccccc2)c(C(=O)CCl)c2ccccc21 | -33.5% (inactive)
54 | COc1ccc(NC(=O)Nc2cc(NC(=O)Nc3ccc(OC)cc3)c(C)nc2C)cc1 | -8.6% (inactive)
55 | Cc1csc2cc(-c3cccc([N+](=O)[O-])c3)c(-c3cccc([N+](=O)[O-])c3)c[n+]12 | 4.9% (inactive)
56 | COc1cc(/C=C2\CCc3ccccc3C2=O)cc(OC)c1OC | 23.9% (inactive)
57 | C=CCNc1nc(N2CCCCC2)c(C#N)c2c1CN(Cc1ccccc1)CC2 | 55.6% (active)
58 | CCCc1cc(=O)[nH]c(SCC(=O)N(C)Cc2ccccc2)n1 | 10.9% (inactive)
59 | Cc1c(C(=O)Nc2ccccc2)sc2nc[nH]c(=O)c12 | 8.6% (inactive)
60 | CC1(C)CC(=O)C(C2c3ccccc3S(=O)(=O)c3ccccc32)C(=O)C1 | -5.8% (inactive)
61 | c1ccc(-c2nc3ccccc3[nH]2)nc1 | 15.7% (inactive)
62 | Cc1ccccc1Nc1nnc(SCC(=O)NC(=O)Nc2ccc3c(c2)OCCO3)s1 | 3.7% (inactive)
63 | CCOC(=O)c1c(OCC)[nH]c2ccc(O)cc12 | -2.7% (inactive)
64 | CCCn1c(SCc2ccccn2)nc2c1c(=O)n(C)c(=O)n2C | 4.6% (inactive)
65 | CC(C)C(=O)NC(Nc1cccc2cccnc12)C(Cl)(Cl)Cl (configuration not stated) | 41.4% (inactive)
66 | COc1cc(CC(=O)OCC(=O)Nc2ccc([N+](=O)[O-])cc2)cc(OC)c1OC | 5.9% (inactive)
67 | CN(Cc1ccccc1)CC(O)COc1ccc(CNCCc2ccncc2)cc1 (configuration not stated) | -5.6% (inactive)
68 | C=CCN1C(=O)c2cccc3c(Br)ccc(c23)C1=O | 4.2% (inactive)
69 | Cc1cc2cc(C=C(C#N)C#N)c(Cl)nc2cc1C | 54.1% (active)
70 | COC(=O)c1nc2nc(C)cc(=O)n2[nH]1 | 3.3% (inactive)
71 | COc1cc(NC(=S)Nc2cccc(C)n2)cc(OC)c1OC | -3.5% (inactive)
72 | Cc1ccc(SC(C)C(=O)NCc2ccncc2)cc1 (configuration not stated) | 11.4% (inactive)
73 | CCSc1nc2ccc(OC)cc2cc1C#N | 14.3% (inactive)
74 | CCN(CC)C(=O)COC(=O)c1cc(-c2ccc(OC)cc2)nc2ccccc12 | 7% (inactive)
75 | CC(=O)OCCCNc1cc(SCc2ccco2)c2nonc2c1[N+](=O)[O-] | 40.1% (inactive)

Row | SMILES | inhibition
76 | O=C(O)CCNS(=O)(=O)c1ccccc1Br | -4% (inactive)
77 | Nc1ccccc1Nc1ccccc1 | -26.3% (inactive)
78 | c1ccc(CN2CCN(C3=Nc4cccc5cccc3c45)CC2)cc1 | 21.9% (inactive)
79 | O=c1c2c(nc3nc(NCc4ccccc4Cl)[nH]n13)CCC2 | -5.2% (inactive)
80 | CCn1cnc2cc(NCc3nc4ccccc4n3C)ccc21 | 14.9% (inactive)
81 | CCN(CC)c1ccc(C=Nc2ccc(N(C)C)cc2)c(O)c1 | 28.1% (inactive)
82 | CC(C)C(=O)N(Cc1ccc(F)cc1)Cc1nc2ccccc2c(=O)[nH]1 | 4.6% (inactive)
83 | O=C(c1ccc2c3c(cccc13)CC2)C1CCCN(Cc2cccnc2)C1 (configuration not stated) | 11.4% (inactive)
84 | N#C/C(=C1\C(=O)Nc2c(Cl)cc(Cl)cc21)c1nnc2n1CCCCC2 | 51% (active)
85 | CC1=CC(C)(C)Nc2ccc(OC(=O)c3ccco3)cc21 | 52% (active)
86 | CCOC(=O)c1ccc2c(c1)N(CC(=O)N1CCCCC1)C(=O)C(C)(C)O2 | 5.7% (inactive)
87 | COc1ccc(NC(=O)c2ccc(-n3cccn3)nc2)cc1 | 0.8% (inactive)
88 | Oc1ccccc1/C=N/Nc1cc(N2CCCC2)nc(N2CCCC2)n1 | 52% (active)
89 | c1cncc(CSc2ccc(-c3cccnc3)nn2)c1 | -3.2% (inactive)
90 | COc1ccc(Nc2nnc(Cc3ccc(Cl)cc3)c(=O)[nH]2)c(OC)c1 | 19.1% (inactive)
91 | CCC1Sc2ccccc2N(CC(=O)NCc2ccc3c(c2)OCO3)C1=O (configuration not stated) | -3.8% (inactive)
92 | O=c1cc(O)c2sc(Nc3ccc(F)c(Cl)c3)nc2[nH]1 | 57.5% (active)
93 | CCC(C)NCCOCCOc1ccc(C)cc1Br (configuration not stated) | 0.7% (inactive)
94 | COc1cc(C2C(C#N)=C(N)Oc3c2ccc2ccccc32)ccc1OCC(=O)Nc1ccc(C)cc1 (configuration not stated) | 24.1% (inactive)
95 | CN1C(=O)CC(C(=O)O)SC1=Nc1ccc(F)cc1 (configuration not stated) | -4.1% (inactive)
96 | CCSc1nnc(-c2ccccc2N)c(=O)[nH]1 | -2% (inactive)
97 | CCOc1ccc(C(Nc2cccnc2)c2cc(Cl)c3cccnc3c2O)cc1 (configuration not stated) | 66% (active)
